Results published in PubChem BioAssay (EPA / NIEHS).
“And” between values parts separate entries of the source, which are not always exact repeats. Equal entries are not always repeated. Some compounds were tested as several samples or in several runs, with calls that do not always agree. The source made the active and inactive calls. How the source made its calls: active means hit-call score of the fitted dose curve at least 0.9, where 1 is the maximum; inactive means score below 0.9.

What follows are compounds tested on Heat shock 70 kDa protein 1 (HSPA1A), gene 3303 (assay: LTEA_HepaRG_HSPA1A: Life Technologies and Expression Analysis (LTEA) Assay for Heat shock 70 kDa protein 1 (HSPA1A) using HepaRG (AID 2283502)). Details: mRNA level, 48 h; actives raise or lower the signal.
Procedure, shortened: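 Readout is HSPA1A transcript level by microfluidic qRT-PCR, normalized to three housekeeping genes and analysed for gain or loss of signal relative to 0.5% DMSO. Human HepaRG cultures received test chemicals for 48 h at up to 100 uM.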
For `COC(=O)c1ccc(C(=O)OC)cc1`, the outcome was “inactive”.
`C[C@]12CC[C@@H]3c4ccc(O)cc4CC[C@H]3[C@@H]1CC[C@@H]2O` was tested, and the outcome was “inactive”.
`C#C[C@]1(O)CC[C@H]2[C@@H]3CCc4cc(O)ccc4[C@H]3CC[C@@]21C` was tested, and the outcome was “inactive”.
For `CCCCOCCOCCO`, the outcome was “inactive”.
With `CC/C(=C(\c1ccccc1)c1ccc(OCCN(C)C)cc1)c1ccccc1` the AC50 was 74.8 µM (active) and 76.4 µM (active).
For `O=C(c1ccc(OCCN2CCCCC2)cc1)c1c(-c2ccc(O)cc2)sc2cc(O)ccc12`, the AC50 was 88.1 µM (active).
`C=C(C)C(N)=O` was tested, and the outcome was “inactive”.

What follows are compounds tested on Hypoxia-inducible factor 1-alpha (Homo sapiens) (UniProt Q16665) (assay: LTEA_HepaRG_HIF1A: Life Technologies and Expression Analysis (LTEA) Assay for Hypoxia-inducible factor 1 (HIF1A) Trancription factor using HepaRG (AID 2283503)). Details: mRNA level, 48 h; actives raise or lower the signal.
Sequence of Hypoxia-inducible factor 1-alpha (Homo sapiens) (Q16665 whole entry, looked up): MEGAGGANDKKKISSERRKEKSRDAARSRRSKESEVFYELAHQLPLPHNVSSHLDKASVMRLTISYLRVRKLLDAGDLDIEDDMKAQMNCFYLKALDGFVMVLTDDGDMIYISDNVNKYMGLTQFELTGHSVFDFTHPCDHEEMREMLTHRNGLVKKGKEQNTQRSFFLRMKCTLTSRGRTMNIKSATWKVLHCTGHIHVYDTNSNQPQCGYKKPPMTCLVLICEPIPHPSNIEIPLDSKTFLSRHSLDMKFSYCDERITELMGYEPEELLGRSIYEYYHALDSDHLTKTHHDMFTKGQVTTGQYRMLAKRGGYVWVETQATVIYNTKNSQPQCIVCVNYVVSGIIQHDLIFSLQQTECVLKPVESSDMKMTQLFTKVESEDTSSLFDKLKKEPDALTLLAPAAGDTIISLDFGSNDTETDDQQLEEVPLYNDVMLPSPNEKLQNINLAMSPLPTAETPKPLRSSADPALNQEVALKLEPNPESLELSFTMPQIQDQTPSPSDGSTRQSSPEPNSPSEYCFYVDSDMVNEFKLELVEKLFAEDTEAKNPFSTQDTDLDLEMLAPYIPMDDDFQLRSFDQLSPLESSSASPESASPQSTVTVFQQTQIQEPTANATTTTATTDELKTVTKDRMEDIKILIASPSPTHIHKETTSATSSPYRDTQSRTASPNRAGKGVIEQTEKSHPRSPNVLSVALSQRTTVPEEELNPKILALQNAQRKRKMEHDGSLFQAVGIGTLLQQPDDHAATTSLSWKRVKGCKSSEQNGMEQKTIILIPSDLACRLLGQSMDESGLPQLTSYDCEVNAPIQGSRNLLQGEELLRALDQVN
Procedure, shortened: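 Differentiated HepaRG cells in serum-free induction medium exposed 48 h, in duplicate, to 8-point half-log series from 100 uM in 0.5% DMSO. HIF1A mRNA measured by TaqMan qRT-PCR, normalized to ACTB/GAPDH/POLR2A, fitted bidirectionally versus DMSO.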
With `COC(=O)c1ccc(C(=O)OC)cc1` the outcome was “inactive”.
`C#C[C@]1(O)CC[C@H]2[C@@H]3CCc4cc(O)ccc4[C@H]3CC[C@@]21C` was tested, and the outcome was “inactive”.
In the case of `CCCCOCCOCCO`, the outcome is reported as “inactive”.
For `CC/C(=C(\c1ccccc1)c1ccc(OCCN(C)C)cc1)c1ccccc1`, the AC50 was 82 µM (active) and the outcome was “inactive”.
For `C=C(C)C(N)=O`, the outcome was “inactive”.

What follows are compounds tested on 3-Hydroxy-3-Methylglutaryl-CoA Synthase 2 (HMGCS2), HMGCS2 (gene 3158) (assay: LTEA_HepaRG_HMGCS2: Life Technologies and Expression Analysis (LTEA) Assay for 3-Hydroxy-3-Methylglutaryl-CoA Synthase 2 (HMGCS2) using HepaRG (AID 2283504)). Details: mRNA level, 48 h; actives raise or lower the signal.
Procedure, shortened: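 Readout is HMGCS2 transcript by qRT-PCR, housekeeping-normalised (ACTB/GAPDH/POLR2A) and fitted bidirectionally against 0.5% DMSO. Differentiated HepaRG cells received chemicals 48 h, duplicate wells, eight half-log concentrations topping at 100 uM.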
With `COC(=O)c1ccc(C(=O)OC)cc1` the outcome was “inactive”.
With `C[C@]12CC[C@@H]3c4ccc(O)cc4CC[C@H]3[C@@H]1CC[C@@H]2O` the outcome was “inactive”.
With `C#C[C@]1(O)CC[C@H]2[C@@H]3CCc4cc(O)ccc4[C@H]3CC[C@@]21C` the outcome was “inactive”.
In the case of `CCCCOCCOCCO`, the outcome is reported as “inactive”.
In the case of `CC/C(=C(\c1ccccc1)c1ccc(OCCN(C)C)cc1)c1ccccc1`, the AC50 is reported as 66 µM (active) and the outcome is reported as “inactive”.
`O=C(c1ccc(OCCN2CCCCC2)cc1)c1c(-c2ccc(O)cc2)sc2cc(O)ccc12` was tested, and the AC50 was 3.14 µM (active).
In the case of `C=C(C)C(N)=O`, the outcome is reported as “inactive”.

The compounds below were run on HGF (gene 3082) (assay: LTEA_HepaRG_HGF: Life Technologies and Expression Analysis (LTEA) Assay for Hepatocyte Growth Facto (HGF) using HepaRG (AID 2283505)). Details: mRNA level, 48 h; actives raise or lower the signal.
Procedure, shortened: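 HGF transcript was quantified by TaqMan qRT-PCR against three housekeeping genes after 48 h treatment of HepaRG cells. Exposure ran in duplicate over eight half-log steps topping at 100 uM in 0.5% DMSO vehicle.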
`COC(=O)c1ccc(C(=O)OC)cc1` was tested, and the outcome was “inactive”.
In the case of `C[C@]12CC[C@@H]3c4ccc(O)cc4CC[C@H]3[C@@H]1CC[C@@H]2O`, the outcome is reported as “inactive”.
In the case of `C#C[C@]1(O)CC[C@H]2[C@@H]3CCc4cc(O)ccc4[C@H]3CC[C@@]21C`, the outcome is reported as “inactive”.
`CCCCOCCOCCO` was tested, and the outcome was “inactive”.
`CC/C(=C(\c1ccccc1)c1ccc(OCCN(C)C)cc1)c1ccccc1` was tested, and the outcome was “inactive”.
With `O=C(c1ccc(OCCN2CCCCC2)cc1)c1c(-c2ccc(O)cc2)sc2cc(O)ccc12` the outcome was “inactive”.
With `C=C(C)C(N)=O` the outcome was “inactive”.

The compounds below were run on Insulin Like Growth Factor 1 (IGF1), IGF1 (gene 3479) (assay: LTEA_HepaRG_IGF1: Life Technologies and Expression Analysis (LTEA) Assay for Insulin Like Growth Factor 1 (IGF1) using HepaRG (AID 2283506)). Details: mRNA level, 48 h; actives raise or lower the signal.
Procedure, shortened: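 HepaRG, plated 48 h, then switched to serum-free induction media; test chemical 8-pt half-log from 100 uM (0.5% DMSO), duplicate, 48 h. Lysis in RLT, TaqMan qRT-PCR, norm. ACTB/GAPDH/POLR2A. Bidirectional fit vs DMSO.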
With `COC(=O)c1ccc(C(=O)OC)cc1` the outcome was “inactive”.
`C[C@]12CC[C@@H]3c4ccc(O)cc4CC[C@H]3[C@@H]1CC[C@@H]2O` was tested, and the AC50 was 31.2 µM (active).
In the case of `C#C[C@]1(O)CC[C@H]2[C@@H]3CCc4cc(O)ccc4[C@H]3CC[C@@]21C`, the outcome is reported as “inactive”.
`CCCCOCCOCCO` was tested, and the outcome was “inactive”.
In the case of `CC/C(=C(\c1ccccc1)c1ccc(OCCN(C)C)cc1)c1ccccc1`, the AC50 is reported as 84.6 µM (active) and the outcome is reported as “inactive”.
In the case of `O=C(c1ccc(OCCN2CCCCC2)cc1)c1c(-c2ccc(O)cc2)sc2cc(O)ccc12`, the AC50 is reported as 78.3 µM (active).
With `C=C(C)C(N)=O` the outcome was “inactive”.

The compounds below were run on Intercellular Adhesion Molecule 1 (ICAM1), ICAM1 (gene 3383) (assay: LTEA_HepaRG_ICAM1: Life Technologies and Expression Analysis (LTEA) Assay for Intercellular Adhesion Molecule 1 (ICAM1) using HepaRG (AID 2283507)). Details: mRNA level, 48 h; actives raise or lower the signal.
Procedure, shortened: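 ICAM1 transcript levels measured by qRT-PCR, normalized to three housekeeping genes (ACTB, GAPDH, POLR2A), after 48 h chemical exposure of HepaRG cells. Duplicate eight-point half-log series from 100 uM in 0.5% DMSO; gain or loss fitted against vehicle.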
In the case of `COC(=O)c1ccc(C(=O)OC)cc1`, the outcome is reported as “inactive”.
`C[C@]12CC[C@@H]3c4ccc(O)cc4CC[C@H]3[C@@H]1CC[C@@H]2O` was tested, and the outcome was “inactive”.
With `C#C[C@]1(O)CC[C@H]2[C@@H]3CCc4cc(O)ccc4[C@H]3CC[C@@]21C` the outcome was “inactive”.
For `CCCCOCCOCCO`, the outcome was “inactive”.
In the case of `CC/C(=C(\c1ccccc1)c1ccc(OCCN(C)C)cc1)c1ccccc1`, the AC50 is reported as 85.1 µM (active) and 99.2 µM (active).
With `O=C(c1ccc(OCCN2CCCCC2)cc1)c1c(-c2ccc(O)cc2)sc2cc(O)ccc12` the AC50 was 71 µM (active).
`C=C(C)C(N)=O` was tested, and the outcome was “inactive”.

What follows are compounds tested on Insulin-like growth factor-binding protein 1 (IGFBP1), IGFBP1 (gene 3484) (assay: LTEA_HepaRG_IGFBP1: Life Technologies and Expression Analysis (LTEA) Assay for Insulin-like growth factor-binding protein 1 (IGFBP1) using HepaRG (AID 2283508)). Details: mRNA level, 48 h; actives raise or lower the signal.
Procedure, shortened: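 Read-out is qRT-PCR transcript level normalized to three housekeeping genes, fitted in both directions against 0.5% DMSO. Differentiated HepaRG cells received eight half-log concentrations (top 100 uM) in duplicate for 48 h in serum-free induction medium.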
For `COC(=O)c1ccc(C(=O)OC)cc1`, the outcome was “inactive”.
With `C[C@]12CC[C@@H]3c4ccc(O)cc4CC[C@H]3[C@@H]1CC[C@@H]2O` the outcome was “inactive”.
`C#C[C@]1(O)CC[C@H]2[C@@H]3CCc4cc(O)ccc4[C@H]3CC[C@@]21C` was tested, and the outcome was “inactive”.
In the case of `CCCCOCCOCCO`, the outcome is reported as “inactive”.
With `CC/C(=C(\c1ccccc1)c1ccc(OCCN(C)C)cc1)c1ccccc1` the AC50 was 65.9 µM (active) and 57 µM (active).
In the case of `O=C(c1ccc(OCCN2CCCCC2)cc1)c1c(-c2ccc(O)cc2)sc2cc(O)ccc12`, the AC50 is reported as 75.6 µM (active).
With `C=C(C)C(N)=O` the outcome was “inactive”.

What follows are compounds tested on Interleukin 6 (IL6), IL6 (gene 3569) (assay: LTEA_HepaRG_IL6: Life Technologies and Expression Analysis (LTEA) Assay for Interleukin 6 (IL6) using HepaRG (AID 2283509)). Details: mRNA level, 48 h; actives raise or lower the signal.
Procedure, shortened: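 Differentiated human HepaRG cells, plated 48 h then switched to serum-free induction medium, were exposed in duplicate for 48 h to eight half-log concentrations up to 100 uM in 0.5% DMSO. IL6 mRNA measured by qRT-PCR, normalized to ACTB/GAPDH/POLR2A.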
For `COC(=O)c1ccc(C(=O)OC)cc1`, the outcome was “inactive”.
`C[C@]12CC[C@@H]3c4ccc(O)cc4CC[C@H]3[C@@H]1CC[C@@H]2O` was tested, and the outcome was “inactive”.
For `C#C[C@]1(O)CC[C@H]2[C@@H]3CCc4cc(O)ccc4[C@H]3CC[C@@]21C`, the outcome was “inactive”.
`CCCCOCCOCCO` was tested, and the outcome was “inactive”.
For `CC/C(=C(\c1ccccc1)c1ccc(OCCN(C)C)cc1)c1ccccc1`, the AC50 was 71.4 µM (active) and 92.3 µM (active).
For `O=C(c1ccc(OCCN2CCCCC2)cc1)c1c(-c2ccc(O)cc2)sc2cc(O)ccc12`, the AC50 was 75.9 µM (active).
For `C=C(C)C(N)=O`, the outcome was “inactive”.

The compounds below were run on Interleukin 6 Receptor (IL6R), IL6R (gene 3570) (assay: LTEA_HepaRG_IL6R: Life Technologies and Expression Analysis (LTEA) Assay for Interleukin 6 Receptor (IL6R) using HepaRG (AID 2283510)). Details: mRNA level, 48 h; actives raise or lower the signal.
Procedure, shortened: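 Readout is IL6R transcript level by TaqMan qRT-PCR, normalized to three housekeeping genes and fitted bidirectionally against 0.5% DMSO controls. Human HepaRG cells received chemicals for 48 h in serum-free induction medium, highest concentration 100 uM.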
In the case of `COC(=O)c1ccc(C(=O)OC)cc1`, the outcome is reported as “inactive”.
`C[C@]12CC[C@@H]3c4ccc(O)cc4CC[C@H]3[C@@H]1CC[C@@H]2O` was tested, and the outcome was “inactive”.
In the case of `C#C[C@]1(O)CC[C@H]2[C@@H]3CCc4cc(O)ccc4[C@H]3CC[C@@]21C`, the outcome is reported as “inactive”.
With `CCCCOCCOCCO` the outcome was “inactive”.
For `CC/C(=C(\c1ccccc1)c1ccc(OCCN(C)C)cc1)c1ccccc1`, the AC50 was 93.4 µM (active) and the outcome was “inactive”.
`O=C(c1ccc(OCCN2CCCCC2)cc1)c1c(-c2ccc(O)cc2)sc2cc(O)ccc12` was tested, and the outcome was “inactive”.
In the case of `C=C(C)C(N)=O`, the outcome is reported as “inactive”.
